Marburg entry inh – blocks Marburg virus binding to or entry into cells; Marburg virus pseudotyped entry inhibition, cell reporter; AID 540276; 300,000 tested, 1.8% active; Potency, µM (series often up to 37.8 µM), without a hit: top-dose activity change, negative = inhibition, actives largely listed as inhibitors; calls by dose curve; tested in HEK293 cells; also: potency is read from the fitted curve at half-maximal effect
FBPA Giardia inh – blocks Giardia fructose-bisphosphate aldolase activity. 290,000 tested, 0.71% active. Potency, µM (highest dose often 59.6 µM), inactives show at the highest dose activity, negative = inhibition, actives largely listed as inhibitors. purified Giardia FBPA. AID 2451. A8B2U2; also: potency is read from the fitted curve at half-maximal effect; nearly all actives have a fitted effect of over 55% in size
Target sequence (A8B2U2 whole entry, looked up): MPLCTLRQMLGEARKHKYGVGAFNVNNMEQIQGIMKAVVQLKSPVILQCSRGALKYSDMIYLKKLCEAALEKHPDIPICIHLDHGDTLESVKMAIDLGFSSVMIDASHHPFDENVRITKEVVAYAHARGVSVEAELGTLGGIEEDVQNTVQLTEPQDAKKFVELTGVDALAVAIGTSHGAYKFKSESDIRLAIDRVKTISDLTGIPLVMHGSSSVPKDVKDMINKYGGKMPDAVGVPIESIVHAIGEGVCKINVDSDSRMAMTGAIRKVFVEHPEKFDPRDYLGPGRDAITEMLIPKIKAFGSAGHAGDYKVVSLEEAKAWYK
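40 nM FBPA preincubated 10 min at RT with compound (up to 57.5 uM final), then substrate plus GAPDH/TPI/NAD/arsenate coupling and diaphorase/resazurin added. Fluorescence read after 20 min at RT, 525/598 nm.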
HCMV antiviral – blocks human cytomegalovirus replication; HFF cells, HCMV-luciferase reporter, 72 h; hits give low values; activity change, negative = inhibition, % at 57.5 µM; 410,000 tested, 4.5% active; AID 1259415; in the data active = activity change below about -60%; inconclusive = no clear call, values can overlap the other calls; inactive = above about -39%
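Screen run at 2 compound doses on HFFs infected with reporter HCMV, MOI 1 PFU/cell. Luciferase activity from cell lysates at 72 h post infection gave inhibition relative to buffer-only and Salinomycin wells.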
HCV inh – inhibitors of hepatitis C virus infection | 340,000 tested, 3.4% active | Huh7.5.1 HCVcc-Cre infection, luciferase reporter, 44 h | Potency, µM (series often up to 41.8 µM), without a hit: top-dose activity change, negative = inhibition, most hits filed as inhibitors; also: potency is read from the fitted curve at half-maximal effect
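Antiviral activity was scored by luciferase reporter output from cells infected with HCVcc-Cre (~0.5 moi) in presence of compound, 44 h infection period, cells seeded 1,000/well 4 h prior.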
LASV entry inh – blocks Lassa virus binding to or entry into cells; 300,000 tested, 1.2% active; Lassa virus pseudotype entry inhibition, cell reporter; Potency, µM (doses to about 37.9 µM), without a hit: at the top dose activity change, negative = inhibition, actives largely listed as inhibitors; calls by dose curve; tested in HEK293 cells; also: potency is read from the fitted curve at half-maximal effect; nearly all actives have a fitted effect of over 50% in size
FMDV inh – antivirals against foot and mouth disease virus; FMDV antiviral cell-based qHTS; Potency, µM (highest dose often 57.9 µM), for the others: top-dose activity change, negative = inhibition, most hits filed as inhibitors; 410,000 tested, 1.2% active; AID 1159524; calls by dose curve; tested in HEK293T cells; also: read-out not given here; potency is read from the fitted curve at half-maximal effect; nearly all actives have a fitted effect of over 45% in size
* marks the source's active call; other numbers are inactive results; [ ] = another dose, or the depositor's remark. A selection: hits, their analogues and other compounds. The true share with any hit is near 8.3%. Unless noted, calls follow the shape of the dose curve; as a rule, active = well fitted curve in the direction sought with a large enough effect; inconclusive = small, poorly fitted or top-dose-only effect, or another doubt; inactive = no such curve, though single readings can be large; an effect the other way counts as inactive or inconclusive. % is scaled to controls: 0 for no effect and ±100 for the full control effect.

Results for CCOc1ccccc1-c1nc(-c2cc3ccccc3nc2OC)no1 ?
Marburg entry inh: inconclusive; FBPA Giardia inh: -1%; HCMV antiviral: 61; HCV inh: 11µM*; LASV entry inh: -20%; FMDV inh: -15%

Results for CCOC(=O)C(CC)/C(C)=N\NC(=O)c1ccccc1O (centres undefined) ?
Marburg entry inh: inconclusive; FBPA Giardia inh: -15%; HCMV antiviral: -90*; HCV inh: 11%; LASV entry inh: -19%; FMDV inh: 25%

Results for O=C(NNc1nc2ccc(F)cc2s1)c1cccc(F)c1 ?
Marburg entry inh: 11µM*; FBPA Giardia inh: 8%; HCMV antiviral: -81*; HCV inh: inconclusive; LASV entry inh: inconclusive; FMDV inh: 6%

What do the screens show for `CCCn1c2ccccc2c2cnn(CC(=O)NCCc3ccc(C)cc3)c(=O)c21`?
HCMV antiviral: -2; LASV entry inh: 2%[46.1 µM]; FMDV inh: inconclusive

How did Cc1onc(-c2ccccc2Cl)c1C(=O)NC1C(=O)N2C1SC(C)(C)C2C(=O)O (centres undefined) do in these assays?
FBPA Giardia inh: -11%; FMDV inh: -11%

How did Cc1ccc(CNC(=O)c2cccc(Nc3nc4ccccc4n4nnnc34)c2)cc1 do in these assays?
Marburg entry inh: 1%[46.1 µM]; HCMV antiviral: 10; LASV entry inh: inconclusive; FMDV inh: 8%

How did O=[N+]([O-])c1ccccc1Nc1c2ccccc2nc2ccccc12 do in these assays?
Marburg entry inh: inconclusive; FBPA Giardia inh: 2%; HCMV antiviral: -62*; HCV inh: inconclusive; LASV entry inh: inconclusive; FMDV inh: -26%

What do the screens show for `Cc1c(C(=O)OC2CCCCC2)[nH]c2c1C(=O)CC(c1ccc(C(C)(C)C)cc1)C2` (centres undefined)?
Marburg entry inh: -16%[46.1 µM]; HCMV antiviral: -12; LASV entry inh: -4%[46.1 µM]; FMDV inh: -14%

Results for COc1ccc(-c2cc(C)nc3c(-c4ccccc4)cnn23)cc1 ?
Marburg entry inh: -27%[46.1 µM]; FBPA Giardia inh: -1%; HCMV antiviral: 37; HCV inh: 11µM*; LASV entry inh: inconclusive; FMDV inh: inconclusive

Results for COc1ccc(CNC(=O)Cc2c(C)c3cc4c(C)coc4cc3oc2=O)cc1 ?
Marburg entry inh: 4%[46.1 µM]; HCMV antiviral: -17; LASV entry inh: -2%[46.1 µM]; FMDV inh: 7%

How did CCn1c(=O)n(C2=C(CO)CN(CC3CCCCCCC3)CC2)c2ccccc21 do in these assays?
FBPA Giardia inh: -7%; FMDV inh: -15%

Results for N#CCCn1c(=O)c(-c2ccccc2)nc2cnc(N3CCNCC3)nc21 ?
FBPA Giardia inh: 0%; FMDV inh: -11%

How did Cc1nn(Cc2ccc(Cl)cc2)c(C)c1NC(=O)CSc1nc2c(c(C(F)(F)F)n1)CCc1ccccc1-2 do in these assays?
Marburg entry inh: 12µM*; FBPA Giardia inh: 1%; HCMV antiviral: -30; LASV entry inh: -20%[14.3 µM]; FMDV inh: -22%

What do the screens show for `CC(O)(C#CCN1CCCCCC1)c1ccccc1` (centres undefined)?
Marburg entry inh: -1%[46.1 µM]; FBPA Giardia inh: -4%; HCMV antiviral: -102*; HCV inh: -16%; LASV entry inh: 3%; FMDV inh: -6%

What do the screens show for `COc1ccc(-c2oc3ncnc(NCCN4CCOCC4)c3c2-c2ccc(OC)cc2)cc1`?
Marburg entry inh: inconclusive; FBPA Giardia inh: 2%; HCV inh: inconclusive; LASV entry inh: inconclusive; FMDV inh: inconclusive

Results for N=c1c2c(n(Cc3ccc(F)cc3)c3c1CCC3)CCC2 ?
Marburg entry inh: inconclusive; FBPA Giardia inh: 11%; HCMV antiviral: -100*; HCV inh: 8%; LASV entry inh: -56%; FMDV inh: -26%

How did Cc1ccc(-c2nc(CSCC(=O)NCCN3CCN(Cc4ccccc4)CC3)c(C)o2)cc1 do in these assays?
Marburg entry inh: inconclusive; FBPA Giardia inh: 0%; HCMV antiviral: -65*; HCV inh: 13µM*; LASV entry inh: inconclusive; FMDV inh: inconclusive

What do the screens show for `NN=C1c2cc([N+](=O)[O-])ccc2-c2ccc([N+](=O)[O-])cc21`?
FBPA Giardia inh: -6%

What do the screens show for `CCC1=C/C(=C/c2sc3ccccc3[n+]2CC)CC(C)(C)C1`?
Marburg entry inh: -33%[46.1 µM]; FBPA Giardia inh: -27%; HCMV antiviral: -40; HCV inh: inconclusive; LASV entry inh: 4%[46.1 µM]; FMDV inh: inconclusive

Results for CCCCn1c(SCc2ccc(Cl)cc2)nc2c1c(=O)[nH]c(=O)n2C ?
Marburg entry inh: inconclusive; FBPA Giardia inh: 4%; HCMV antiviral: 34; HCV inh: 7%; LASV entry inh: inconclusive; FMDV inh: 35µM*

How did CC12CCC=CC1C(c1ccc(F)c(/C=C/c3ccccc3)c1)N(Cc1ccccc1)C2=O (centres undefined) do in these assays?
FBPA Giardia inh: 7%

Results for Cc1cc(C)cc(NC(=O)CSc2oc(-c3cccs3)nc2S(=O)(=O)c2ccccc2)c1 ?
Marburg entry inh: -20%[46.1 µM]; HCMV antiviral: 1; LASV entry inh: inconclusive; FMDV inh: 0%

Results for CC(C)=CCc1c(O)cc2occ(-c3ccc4c(c3)OCO4)c(=O)c2c1O ?
FBPA Giardia inh: -7%; FMDV inh: inconclusive

How did Cc1cc(N2CCN(c3ccc([N+](=O)[O-])c4cccnc34)CC2)c2ccccc2n1 do in these assays?
Marburg entry inh: 4%; FBPA Giardia inh: -23%; HCV inh: -17%; LASV entry inh: inconclusive; FMDV inh: inconclusive

Results for Cc1ccc(-c2csc3ncnc(SCC(=O)O)c23)cc1 ?
Marburg entry inh: 3%[46.1 µM]; FBPA Giardia inh: 22%; HCMV antiviral: 21; HCV inh: -7%; LASV entry inh: -4%; FMDV inh: -9%

How did NC(C(=O)O)C1ON=C(Cl)C1O (centres undefined) do in these assays?
Marburg entry inh: -2%; HCMV antiviral: -86*; HCV inh: inconclusive; LASV entry inh: -12%; FMDV inh: -6%

Results for N#CCC(=O)N/N=C/c1cccc(Oc2ccccc2)c1 ?
Marburg entry inh: inconclusive; FBPA Giardia inh: -19%; HCMV antiviral: inconclusive; HCV inh: -13%; LASV entry inh: inconclusive; FMDV inh: 7%

Results for COc1c(F)c(F)cc2c(=O)c(C(=O)O)cn(C3CC3)c12 ?
Marburg entry inh: inconclusive; FBPA Giardia inh: -1%; HCMV antiviral: -61*; HCV inh: 16%; LASV entry inh: 17%; FMDV inh: 2%

What do the screens show for `COc1ccc(C2C(C(N)=O)=C(C)Nc3nc(SCc4ccccc4Cl)nn32)cc1OC` (centres undefined)?
Marburg entry inh: -8%[46.1 µM]; HCMV antiviral: 7; LASV entry inh: -1%[46.1 µM]; FMDV inh: -11%

How did C[C@]12c3[nH]c4ccc(Cl)cc4c3CCN1C(=O)[C@@H](CC(=O)NCCC1=CCCCC1)C[C@@H]2C(=O)N1CCOCC1 do in these assays?
Marburg entry inh: 7%; HCMV antiviral: -23; HCV inh: 11µM*; FMDV inh: -19%
